Measured values reported in PubChem BioAssay (NCI).
The panel holds about 83,000 compounds, 20% with a hit somewhere; the sample as a whole holds those more often.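 How to read the values: 0–100, growth inhibition (40 = 60% inhibited); 0, no net growth; -100 to 0, cell death (-40 = 40% of starting cells died; -100 = all dead).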 Values without a mark were called inactive. Activity calls are given as the source filed them. The calls were made as follows: active = growth percent below 10; inactive = the rest.

test system: HOP-92 NSCLC; test: NCI-60 one-dose screen, 48 h (100 = growth as untreated, 0 = no growth, -100 = all killed); conditions: 10 µM unless noted

SMILES	growth
Nc1c(C(=O)c2ccccc2)sc2nc(-c3cccs3)ccc12	69.6%
COc1ccc2c(CCCCC(c3ccccc3)c3ccccc3)c3[n+](cc2c1OC)CCc1cc2c(cc1-3)OCO2	-72.7% (active)
CC(C)(C)C(=O)OCOP(=O)(OCOC(=O)C(C)(C)C)C1CCCN(OC(=O)c2ccccc2)C1=O (centres undefined)	29.3%
O=C(Cc1ccccc1)Nc1nnc(NC2CCN(c3nnc(NC(=O)Cc4ccccc4)s3)CC2)s1	94.5%
CCCCCCC1(/C=N/NC(N)=O)NC(=O)NC1=O (centres undefined)	110%
CC(N)C(Cc1ccc(Cl)cc1)c1ccc(Cl)cc1 (centres undefined)	21.5%
CC(C)[C@@H](C)/C=C/[C@@H](C)[C@H]1CCC2=C3C=CC4=CC(=O)CC[C@]4(C)[C@H]3CC[C@@]21C	86.6%
CCOC(=O)C1=C(C)N=C2Sc3cc(OC(F)(F)F)ccc3N2[C@H]1c1ccccn1	68%
COC(=O)[C@]12CC[C@@H](C)[C@H](C)[C@@H]1C1=CC[C@@H]3[C@@]4(C)C(c5cnco5)=C[C@@](C)(CO)C4=CC[C@@]3(C)[C@]1(C)CC2	41.8%
C=C1C(=O)O[C@H]2[C@H]1CC/C(Cn1cc(-c3cc(C)c(C)cc3C)nn1)=C\CC[C@@]1(C)O[C@@H]21	-79% (active)
C=C1C(=O)O[C@H]2[C@H]1CC/C(CNC(=O)c1cc3cc(OC)ccc3[nH]1)=C\CC[C@@]1(C)O[C@@H]21	-67.3% (active)
C=CCC(=O)N[C@H](/C=C/C(=O)O)Cc1ccc(-c2cc(Cl)cc(Cl)c2)cc1	96.4%
NN1C(=O)CSC1=S	102%
CC(=O)C(C(C)=O)C(c1ccccc1)C(C(C)=O)C(C)=O	97.5%
COc1cc(NCCN(CC(C)C)CC(C)C)c2ncc(C)cc2c1	132%
COc1ccc2c(CCC(c3ccccc3)c3ccccc3)c3[n+](cc2c1OC)CCc1cc2c(cc1-3)OCO2	-9.89% (active)
O=C1CC(c2ccc3c(c2)OCO3)c2ncn(-c3ccc(Cl)cc3)c2N1 (centres undefined)	69.7%
Clc1nc(Cl)c2ncn(CC#CCn3cnc4c(Cl)nc(Cl)nc43)c2n1	-87.6% (active)
COc1ccc(C2CC(=O)c3c(O)c(OC)c(OC)c(OC)c3O2)c(O)c1 (centres undefined)	77.9%
C[N+](C)(CCOC(c1ccccc1)c1ccccc1)CC(=O)OCc1ccccc1	106%
Nc1c2c(c(O)c3c1=C(CO)C=N3)=NCCS2	-71.2% (active)
Cc1cccc(NC(=O)[C@@H]2c3ccccc3C(=O)N(c3ccc(Cl)cc3)[C@H]2c2ccc(Cl)cc2)n1	42%
CC(N)C(Cc1ccccc1)c1ccc(Cl)cc1 (centres undefined)	56.5%
C=CCCCC(=O)CCC(=O)OCC1O[C@@H](O[C@@H]2C(O)[C@@H](OC(C)=O)C(C)O[C@H]2O[C@H](CC=C)CCCCC)C(O)[C@@H](OC(=O)/C(C)=C/C)[C@@H]1OC(=O)/C=C/c1ccccc1 (some centres undefined)	0.347% (active)
COc1ccc2c(c1OC)C(=O)O[C@@H]2[C@H]1c2c(c(C#CC#Cc3ccc(F)c(F)c3)c3c(c2OC)OCO3)CCN1C	82.3%

test system: NCI-H522 lung; test: as above; conditions: 10 µM unless noted

SMILES	growth
COc1cc2c3c(c1)nc(C)n3CCC2	93.4%
Cc1sc2c(c1C)c(=O)nc1c(-c3nc4ccccc4s3)n[nH]n12	90.8%
COc1cc2c(cc1OCCCCCN1CCN(c3ncnc4ccccc34)CC1)N=CC1CCCN1C2=O (centres undefined)	-55.4% (active)
COc1cc2c(cc1OCCCCN1CCN(CC(=O)Nc3ccc(Cl)cc3C(=O)c3ccccc3Cl)CC1)N=CC1CCCN1C2=O (centres undefined)	-83.4% (active)
CCOC(=O)C1=C(C)NC(=O)NC1c1cc(=O)oc2ccc(C)cc12 (centres undefined)	81.5%
COc1ccc2nc3cc(Cl)ccc3c(Nc3ccc(N(C)C)cc3)c2c1	86.6%
C[C@@H](C[C@H](CCO)c1cc(C(F)(F)F)cc(C(F)(F)F)c1)c1ccc2ccccc2c1	76.7%
COc1ccc2c(CCCc3ccc(Cl)cc3Cl)c3[n+](cc2c1OC)CCc1cc2c(cc1-3)OCO2	-12.4% (active)
COc1cc2c(cc1OCCCCCCN1CCN(c3ncnc4ccccc34)CC1)N=CC1CCCN1C2=O (centres undefined)	-55.2% (active)
c1cc[n+](Cc2c3ccccc3cc3c2ccc2ccccc23)cc1	18.4%
CC(C)[C@@H]1CC[C@]2(CO2)[C@@H]2C(=O)OCC(C(=O)O)=C[C@H]21	-45.8% (active)
N#Cc1c(NC(=O)c2cccs2)[n+]([O-])c2ccc(F)cc2[n+]1[O-]	87%
CC(CCCC(=O)O)c1ccoc1 (centres undefined)	83.2%
CCCCCCCC(=O)SCC/C=C/[C@@H]1CC(=O)NCc2nc(co2)C2=N[C@@](C)(CS2)C(=O)N[C@@H](C(C)C)C(=O)O1	-10.2% (active)
Nc1c(C(=O)c2ccccc2)sc2nc(-c3cccs3)ccc12	-25.7% (active)
COc1ccc2c(CCCCC(c3ccccc3)c3ccccc3)c3[n+](cc2c1OC)CCc1cc2c(cc1-3)OCO2	-57.5% (active)
CC(C)(C)C(=O)OCOP(=O)(OCOC(=O)C(C)(C)C)C1CCCN(OC(=O)c2ccccc2)C1=O (centres undefined)	12.9%
O=C(Cc1ccccc1)Nc1nnc(NC2CCN(c3nnc(NC(=O)Cc4ccccc4)s3)CC2)s1	72.5%
CCCCCCC1(/C=N/NC(N)=O)NC(=O)NC1=O (centres undefined)	58%
CC(N)C(Cc1ccc(Cl)cc1)c1ccc(Cl)cc1 (centres undefined)	-18.1% (active)

SMILES	growth
CC(C)[C@@H](C)/C=C/[C@@H](C)[C@H]1CCC2=C3C=CC4=CC(=O)CC[C@]4(C)[C@H]3CC[C@@]21C	67.2%
CCOC(=O)C1=C(C)N=C2Sc3cc(OC(F)(F)F)ccc3N2[C@H]1c1ccccn1	48.5%
COC(=O)[C@]12CC[C@@H](C)[C@H](C)[C@@H]1C1=CC[C@@H]3[C@@]4(C)C(c5cnco5)=C[C@@](C)(CO)C4=CC[C@@]3(C)[C@]1(C)CC2	33.9%
C=C1C(=O)O[C@H]2[C@H]1CC/C(Cn1cc(-c3cc(C)c(C)cc3C)nn1)=C\CC[C@@]1(C)O[C@@H]21	-64.2% (active)
C=C1C(=O)O[C@H]2[C@H]1CC/C(CNC(=O)c1cc3cc(OC)ccc3[nH]1)=C\CC[C@@]1(C)O[C@@H]21	-67.5% (active)
C=CCC(=O)N[C@H](/C=C/C(=O)O)Cc1ccc(-c2cc(Cl)cc(Cl)c2)cc1	70.7%
NN1C(=O)CSC1=S	73.3%
CC(=O)C(C(C)=O)C(c1ccccc1)C(C(C)=O)C(C)=O	91.7%
COc1cc(NCCN(CC(C)C)CC(C)C)c2ncc(C)cc2c1	73.2%
COc1ccc2c(CCC(c3ccccc3)c3ccccc3)c3[n+](cc2c1OC)CCc1cc2c(cc1-3)OCO2	-0.122% (active)
O=C1CC(c2ccc3c(c2)OCO3)c2ncn(-c3ccc(Cl)cc3)c2N1 (centres undefined)	-19.2% (active)
Clc1nc(Cl)c2ncn(CC#CCn3cnc4c(Cl)nc(Cl)nc43)c2n1	-71.2% (active)
COc1ccc(C2CC(=O)c3c(O)c(OC)c(OC)c(OC)c3O2)c(O)c1 (centres undefined)	12%
C[N+](C)(CCOC(c1ccccc1)c1ccccc1)CC(=O)OCc1ccccc1	93.8%
Nc1c2c(c(O)c3c1=C(CO)C=N3)=NCCS2	-46.4% (active)
Cc1cccc(NC(=O)[C@@H]2c3ccccc3C(=O)N(c3ccc(Cl)cc3)[C@H]2c2ccc(Cl)cc2)n1	38.7%
CC(N)C(Cc1ccccc1)c1ccc(Cl)cc1 (centres undefined)	75.9%
C=CCCCC(=O)CCC(=O)OCC1O[C@@H](O[C@@H]2C(O)[C@@H](OC(C)=O)C(C)O[C@H]2O[C@H](CC=C)CCCCC)C(O)[C@@H](OC(=O)/C(C)=C/C)[C@@H]1OC(=O)/C=C/c1ccccc1 (some centres undefined)	34.8%
COc1ccc2c(c1OC)C(=O)O[C@@H]2[C@H]1c2c(c(C#CC#Cc3ccc(F)c(F)c3)c3c(c2OC)OCO3)CCN1C	86.5%
